mIDH1 inhibitor: blocks human mutant IDH1 R132H enzyme | Potency, µM (top dose mostly 76.6 µM), for the others: at the top dose activity change, negative = inhibition, most hits filed as inhibitors | IDH1-R132H enzyme, NADPH consumption, diaphorase/resazurin fluorescence | O75874 | hit rate 0.093% among 390,000; further: on the % scale 0 is the no-effect control and ±100 the full control effect; nearly all actives have a fitted effect of over 65% in size
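IDH1-R132H (0.5 ug/mL dispensed) in pH 7.5 Tris buffer was preincubated 30 min with compound, then given a substrate mix of 0.016 mM NADPH and 2 mM alpha-KG for 80 min at room temperature; remaining NADPH was read by diaphorase/resazurin fluorescence.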
A-T KAP1 phos: potential ataxia-telangiectasia treatments restoring KAP-1 phosphorylation | F2112 A-T fibroblasts, KAP-1 phosphorylation AlphaLISA; neocarzinostatin DNA damage 30 min before lysis | Potency, µM (top dose mostly 57.5 µM), for the others: at the highest dose activation, actives largely listed as activators | hit rate 0.19% among 320,000 | AID 485349; further: % of control where 0% means no effect; nearly all actives have a fitted effect of over 45% in size
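hTERT-immortalized A-T patient fibroblasts (F2112), 500 cells/well in OPTI-MEM, 1% FBS, got compounds for 60 min, then NCS for 30 min at 37C. Lysates were then assayed for phospho-KAP-1 by AlphaLISA (anti-pKAP1 donor, anti-KAP1 acceptor beads), 6 hr at 25C.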
NPSR antag: blocks cAMP signaling of the human neuropeptide S receptor; CHO-NPSR cells, cAMP TR-FRET, antagonist mode; Potency, µM (highest dose often 38.3 µM), for the others: top-dose activity change, negative = inhibition, usual class: inhibitors; hit rate 1% among 220,000; further: on the % scale 0 is the no-effect control and ±100 the full control effect; nearly all actives have a fitted effect of over 50% in size
Target sequence (Q6W5P4 whole entry, looked up): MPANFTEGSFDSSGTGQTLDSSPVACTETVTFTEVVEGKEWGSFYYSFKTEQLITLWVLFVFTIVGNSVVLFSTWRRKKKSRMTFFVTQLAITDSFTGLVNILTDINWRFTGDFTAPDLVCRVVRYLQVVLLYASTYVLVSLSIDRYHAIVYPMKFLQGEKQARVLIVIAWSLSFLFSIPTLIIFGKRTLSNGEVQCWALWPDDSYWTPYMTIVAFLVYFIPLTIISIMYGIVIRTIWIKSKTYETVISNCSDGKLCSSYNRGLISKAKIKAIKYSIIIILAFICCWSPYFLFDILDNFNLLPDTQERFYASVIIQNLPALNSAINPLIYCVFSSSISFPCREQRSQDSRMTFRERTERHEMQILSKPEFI
HTT cytoprotect: protects HTT-Q103 PC12 cells, measured by ATP | hit rate 0.14% among 230,000 | PC12 HTT-Q103 induced, cytoprotection, ATP luminescence, 40 h | Potency, µM (doses to about 56.4 µM), without a hit: cytoprotection (ATP increase), actives largely listed as activators; further: % of control where 0% means no effect; nearly all actives have a fitted effect of over 45% in size
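Stable PC12 Q103-GFP cells in serum-supplemented, phenol red-free DMEM; induction by tebufenozide at 100 nM final; compound dose series; cell viability quantified luminescently from ATP.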
HTT aggregate: inhibitors of mutant huntingtin aggregate formation in PC12 cells. PC12 HttQ103-GFP aggregates, Acumen cytometry, 40 h. Potency, µM (highest dose often 46.1 µM), for the others: at the highest dose activity change, negative = inhibition, most hits filed as inhibitors. hit rate 1.1% among 220,000. AID 1688; further: on the % scale 0 is the no-effect control and ±100 the full control effect; nearly all actives have a fitted effect of over 60% in size
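Steps: seed 1500 PC12 HTTQ103-GFP cells/well; add tebufenozide, 100 nM final; add compound titration; add ATPLite reagent; quantify GFP aggregates by laser scanning cytometry.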
Active calls of the source: *; u = inconclusive; x = no result shown; [ ] = dose if it differs, or a comment. Hits are enriched below; roughly 1.1% of the tested compounds scored in any of these assays. The call rests on the fitted dose curve; in most records, active means well fitted curve in the direction sought with a large enough effect; inconclusive means small, poorly fitted or top-dose-only effect, or another doubt; inactive means no such curve, though single readings can be large; an effect the other way counts as inactive or inconclusive. Potency means the concentration at half of the fitted maximal effect.

SMILES	mIDH1 inhibitor	A-T KAP1 phos	NPSR antag	HTT cytoprotect	HTT aggregate
Cc1cc(C(=O)CN2C(=O)CN(C)C2=O)c(C)n1-c1cccc(S(=O)(=O)N2CCOCC2)c1	0%	-7%	5%	u	14%
Cc1nn(-c2ccccn2)c2c1-c1nc(N)ncc1CC2	1%	x	-10%[46.1 µM]	-57%	11µM*
NS(=O)(=O)c1cccc(NC(=O)CSc2ncnc3ccccc23)c1	2%	-18%	-23%	1%[10 µM]	-2%[9.22 µM]
CCC(C)S(=O)(=O)c1oc(-c2cccs2)nc1S(=O)(=O)c1ccccc1 (configuration not stated)	8%	x	x	x	x
CCCCCCCCCCCCCCCC(=O)NC[C@@H](COP(=O)([O-])OCC[N+](C)(C)C)OCC	x	x	x	2%[1.9 µM]	x
N#Cc1cc2sc3nc4ccccc4n3c2cc1C#N	x	4%	5%[46.1 µM]	-10%	11%
C=Cc1c(C)/c2[n-]/c1=C\c1[n-]c(c(CC)c1C)/C=c1\[n-]c3c(c1C)C(=O)C(C(=O)[O-])C=3c1[n-]c(c(C)c1CCC(=O)[O-])\C=2.[Cu].[Na+].[Na+] (configuration not stated)	x	x	x	-130%	-11%
CCOC(=O)N1CC=C2C(C#N)=C(N)C(C#N)(C#N)[C@H](c3ccc(OCC)c(OCC)c3)[C@H]2C1	-9%	4%	-15%[46.1 µM]	-17%	-7%
OC(COCc1ccc(Cl)cc1)CN1CCN(CC(O)COCc2ccc(Cl)cc2)CC1 (configuration not stated)	1%	10%	u	-20%[10 µM]	4µM*
O=C(CSc1nnc(-c2ccncc2)n1Cc1ccco1)OC1CCCCC1	3%	-3%	-6%[46.1 µM]	-5%	4%
Cc1cc(N/N=C/c2ccc(O)cc2O)nc(-c2ccccc2O)n1	40µM*	3%	-32%	18%[10 µM]	u
Cc1ccc(-c2cn(-c3ccccc3)c3[n+]2CCCS3)cc1	1%	-2%	-13%[46.1 µM]	-84%[10 µM]	1.8µM*
CC(C)c1ccc2oc(-c3ccc(Cl)c(NC(=O)c4cccs4)c3)nc2c1	-10%	x	x	x	x
Cc1c(C(=O)N2CCN(c3ccc([N+](=O)[O-])cc3)CC2)oc2ccccc12	4%	-8%	x	x	x
COc1ccc(CNCCC(c2ccccc2)C2CCOC(C)(C)C2)cc1 (configuration not stated)	-12%	-4%	-17%	x	-1%
N#Cc1ccccc1OC[C@H](O)CNCCNC(=O)Nc1ccccc1	x	x	x	32µM*	x
CCOC(=O)c1oc2cc(O)c(CC)cc2c(=O)c1-c1cscn1	0%	1%	-16%	-34%	-5%
O=C(N/N=C/c1cc([N+](=O)[O-])ccc1O)c1ccc2c(c1)OCCO2	7%	-11%	-11%	25%[10 µM]	14µM*
O=c1oc2cc(O)ccc2cc1-c1nc2c(s1)CCc1ccccc1-2	8%	18µM*	-6%	34%[10 µM]	u
Cc1ccc(S(=O)(=O)Nc2cccc3ncccc23)s1	10%	32%	2µM*	3%	u
CCOC(=O)N1CCN(c2ncnc3c2[nH]c2ccc(F)cc23)CC1	5%	2%	-20%[46.1 µM]	-49%	7.1µM*
COc1ccc(/C=C/C(=O)Nc2ccc(OC)nc2)cc1	5%	-7%	0%	x	21%
CCOC(=O)CNC(=O)O[C@@H]1C(=O)c2cc(Br)ccc2O[C@H]1c1ccc2c(c1)OCO2	x	x	x	-23%	x
N=c1c2c(-c3ccccc3)c(-c3ccccc3)n(Cc3ccco3)c2ncn1CCCn1ccnc1	2%	14%	-17%	0%[0.074 µM]	-14%
c1ccc(N2N=C(c3cccs3)CC2c2ccco2)cc1 (configuration not stated)	2%	28µM*	-3%[46.1 µM]	u	-7%
SMILES	mIDH1 inhibitor	A-T KAP1 phos	NPSR antag	HTT cytoprotect	HTT aggregate
Cc1nc([N+](=O)[O-])c(Sc2nc3ccccc3[nH]2)n1Cc1ccccc1	6%	7%	-22%[46.1 µM]	u	u
COc1ccc(-c2sc3ccccc3c2C#Cc2cncn2C)cc1	-9%	32µM*	x	x	x
CNC(=S)N(CCO)Cc1cc2cc3c(cc2[nH]c1=O)OCO3	19%	-20%	x	x	x
O=C(O)[C@@H]1[C@@H](C(=O)NCc2cccnc2)[C@@H]2C=C[C@@H]1O2	x	x	x	-4%[10 µM]	x
c1ccc(C2=NN(c3ccccc3)C(c3ccco3)C2)cc1 (configuration not stated)	1%	16µM*	40%	5%[10 µM]	-11%[9.22 µM]
CC(NC(=O)c1ccc(Cl)c(Cl)c1)c1ccc(-c2ccccc2)cc1 (configuration not stated)	-7%	0%	-15%	18%[10 µM]	-4%[9.22 µM]
NNC(=O)c1sc2nc(N3CCOCC3)c3c(c2c1N)CCCC3	16%	2%	-13%	13%[10 µM]	4%[9.22 µM]
CCc1nn2c(=O)cc(COC(=O)c3ccc(NC(=O)c4cccs4)cc3)nc2s1	-11%	x	x	x	x
COc1cccc(OC)c1OCc1cc(C2C3CCCC=C3C(C#N)=C(N)C2(C#N)C#N)c(C)cc1C (configuration not stated)	u	1%	3.2µM*	u	-17%
CC(=O)c1ccc(NS(=O)(=O)c2cc(-c3cc(C)no3)ccc2C)cc1	-22%	x	x	x	x
CCCCCCCCCCCCCCCC(=O)NCC(COP(=O)([O-])OCC[N+](C)(C)C)OCC (configuration not stated)	x	x	10µM*	x	x
Cc1ccc(C)c(NC(=S)NNC(=O)c2csc3c2CCCC3)c1	5%	2%	-17%[46.1 µM]	11%	25µM*
O=[N+]([O-])c1ccc(N/N=C/c2c[nH]c3ccccc23)c(S(=O)(=O)Nc2ccc(Cl)cc2)c1	-6%	1%	16µM*	-7%	u
CCOc1ccccc1-c1c2cc(O)c(=O)cc-2oc2cc(O)c(O)cc12	13µM*	-13%	-13%	8%[10 µM]	-4%
Cc1ccc(NC(=O)CN2C(=O)S/C(=C\c3cc(Cl)c(OCC(=O)O)c(Cl)c3)C2=O)cc1	37µM*	-2%	x	x	x
CCCCC1CCC(C(=O)N2CC(=O)Nc3ccc(Cl)cc3C2c2ccc(F)cc2)CC1 (configuration not stated)	-9%	x	x	x	x
CC(=C1SC(=S)NC1=O)c1ccccc1	-3%	x	x	x	x
CN1Cc2c(N3CCOCC3)nc3sc(C(=O)c4ccc(Br)cc4)c(N)c3c2CC1(C)C	2%	44%	13µM*	-8%[10 µM]	18%[9.22 µM]
CCOC(=O)c1cccc(NC(=O)C2CCN(S(=O)(=O)c3cn(C)cn3)CC2)c1	26%	x	x	x	x
COc1ccc(Nc2nc3ccccc3nc2NS(=O)(=O)c2cccs2)c(OC)c1	4%	8%	-26%	0%[10 µM]	-17%[9.22 µM]
CCC(=O)Oc1c(C(=O)CC)cc2c(C)cc(=O)oc2c1C	7%	7%	6%	x	13µM*
Cc1cccc(NC(=O)CSc2nc(C)c(CC(=O)c3ccc(Br)cc3)c(C)c2C#N)c1C	10%	1%	6.3µM*	4%	-4%

High-throughput results (PubChem)
